Records with an inconclusive call do not appear. A call without a number means that no potency is given here. A structure can be active in one record and inactive in another. Activity calls are given as the source filed them. The call rests on the fitted dose curve; in most records, active means well fitted activation curve with a large enough effect in the signal ratio in the repeat runs (not every such curve was filed as active); inconclusive means weak or mixed curves; inactive means flat fitted curve, though single readings scatter; the % refers to the signal ratio.
Experiment: qHTS assay to identify small molecule agonists of H2AX (AID 1224845)
Conditions: CHO-K1 phospho-H2AX Ser139 HTRF, 3 h; series mostly up to 154 µM; activation (H2AX phosphorylation): at the top concentration
Source text: National Center for Advancing Translational Sciences [NCATS]
NIH Chemical Genomics Center [NCGC]
U.S. Environmental Protection Agency [EPA]
National Institutes of Environmental Health Sciences [NIEHS]
National Toxicology Program [NTP]
U.S. Food and Drug Administration [FDA]
HTRF phospho-H2AX (Ser139) assay (Cisbio Bioassays, US) enables the quantitative detection of the histone variant H2AX when phosphorylated on serine 139. When double-stranded DNA breaks, either by ionizing radiation or endogenous physiological processes, H2AX becomes phosphorylated at Ser139. This phospho-Ser139 serves as a sensitive biomarker for the detection of such breaks, localizing the site of DNA repair. So, HTRF phospho-H2AX Ser139 is a pertinent assay to study genome stability, the cell cycle, DNA repair, and it serves as a biomarker for cancer, and to understand aging. Wild type CHO-K1 cells were used to identify the inducers of Phospho-H2AX Ser 139 from the Tox21 10K compound collections.
Tox21 Assay Protocol Summary:
The CHO-K1 cells suspended in culture medium containing 10% FBS were dispensed at 1000 cells/ 3 ul/well in 1536-well white wall/solid bottom plates (Greiner Bio-One North America, NC) using a Multidrop Combi (Thermo Fisher Scientific Inc., Waltham, MA). After the assay plates were incubated at 37C overnight, 23 nl of compounds at 15 concentrations (from 5-48 columns) or positive control (from 1 to 4 columns) were transferred to the assay plates using a Pintool station (Wako, San Diego, CA) into each well resulting in a final DMSO concentration of 0.76%. After 3hr incubation at 37C, 1 uL/well Supplemented Lysis buffer (diluted 100 fold blocking reagent in lysis buffer) (HTRF Phospho-H2A.X (S139) Assay kit from Cisbio US Inc., Bedford, MA) was added using a Flying Reagent Dispenser (FRD) (Aurora Discovery, CA). After 10sec spin at 1000 rpm in a plate centrifuge, the assay plates were incubated at room temperature for 30 min. Then followed by the addition of 1 uL/well detection buffer (containing a mixture of two antibodies, one labeled with cryptate, Anti pH2AX (S139)-K and another labeled with d2, Anti H2AX-d2) using FRD. After incubation at room temperature for 24 hr, the time resolved fluorescence at excitation 320 nm and emissions at 665 nm and 620 nm was measured using an Envision plate reader (PerkinElmer, Waltham, MA).
Potency means the concentration at half of the fitted maximal effect.

Structure (SMILES)	Potency	activation (H2AX phosphorylation)
CCCCCC1C(=O)CCC1CC(=O)OC (stereo not given)	inactive	–
CC1(C)NC(=O)N(c2ccc([N+](=O)[O-])c(C(F)(F)F)c2)C1=O	inactive	–
CC(C)[C@@H]1CC[C@@H](C)CC1=O	inactive	–
Oc1ccc(C(c2ccc(O)cc2)C(Cl)(Cl)Cl)cc1	inactive	–
C=CC(=O)OCCCC	inactive	–
CC(=O)O[C@]1(C(C)=O)CC[C@H]2[C@@H]3C=C(Cl)C4=CC(=O)CC[C@]4(C)[C@H]3CC[C@@]21C	inactive	–
CN(C)/N=N/c1nc[nH]c1C(N)=O	inactive	–
COc1ccc2nc(N)sc2c1	inactive	–
C=C[Si](OCCOC)(OCCOC)OCCOC	inactive	–
O=C(O)c1ccc(O)cc1	inactive	–
CC(=O)Oc1ccc(C(c2ccc(OC(C)=O)cc2)c2ccccn2)cc1	inactive	–
O=[Se](O)O	inactive	–
O=C1CCc2ccccc2O1	inactive	–
C=C[C@@]1(C)CC(=O)[C@]2(O)[C@@]3(C)[C@@H](O)CCC(C)(C)[C@@H]3[C@H](O)[C@H](OC(C)=O)[C@@]2(C)O1	inactive	–
CC1(C)OC(=O)NC1=O	inactive	–
Clc1ccc(Sc2cc(Cl)c(Cl)cc2Cl)cc1	inactive	–
C=C[C@H]1CN2CC[C@H]1C[C@H]2[C@H](O)c1ccnc2ccc(OC)cc12	inactive	–
COc1ccc(-c2coc3cc(O)cc(O)c3c2=O)cc1	inactive	–
c1ccc2ncccc2c1	inactive	–
Cc1ccc([N+](=O)[O-])c(C)c1	4.5 µM (active) and inactive	–

Structure (SMILES)	Potency	activation (H2AX phosphorylation)
COCCOCCOCCO	inactive	–
IC(I)I	inactive	–
C=CCOC(=O)C(=C)C	inactive	–
CCCCCCCCCCCCCO	inactive	–
CC1=CC(C)(C)Nc2ccccc21	inactive	–
COC(=O)CC(=O)OC	inactive	–
C[C@]12CC[C@@H]3c4ccc(O)cc4CC[C@H]3[C@@H]1CC[C@H]2O	inactive	–
CC[C@]12CCCN3CCc4c(n(c5ccccc45)[C@@](O)(C(=O)OC)C1)[C@@H]32	inactive	–
CC/C=C\C/C=C\C/C=C\CCCCCCCC(=O)O	inactive	–
Cc1ccc(/C(=C\CN2CCCC2)c2ccccn2)cc1	inactive	–
Cc1ccc(N)c([N+](=O)[O-])c1	inactive	–
OC[C@@H](O)[C@@H](O[C@@H]1O[C@H](CO)[C@H](O)[C@H](O)[C@H]1O)[C@H](O)[C@@H](O)CO	–	-0.834% (inactive)
CC/C(=C(/CC)c1ccc(O)cc1)c1ccc(O)cc1	inactive	–
O=S1(=O)CCCO1	inactive	–
ClC/C=C/CCl	inactive	–
CCCCCCOCCOCCO	inactive	–
CC(=O)[C@H]1CC[C@H]2[C@@H]3CC=C4C[C@@H](O)CC[C@]4(C)[C@H]3CC[C@]12C	inactive	–
COC(=O)C(C)Oc1ccc(Oc2ncc(C(F)(F)F)cc2Cl)cc1 (stereo not given)	inactive	–
Cc1ccc(S(=O)(=O)O)cc1C	inactive	–
C=C1C[C@H]2[C@@H]3C=C(C)C4=CC(=O)CC[C@]4(C)[C@H]3CC[C@]2(C)[C@@]1(OC(C)=O)C(C)=O	inactive	–

— PubChem BioAssay (Tox21)
